NPSR antag – qHTS Assay for Antagonists of the Neuropeptide S Receptor: cAMP Signal Transduction; Q6W5P4; CHO-NPSR cells, cAMP TR-FRET, antagonist mode; Potency, µM (top dose mostly 38.3 µM), actives largely listed as inhibitors; 220,000 compounds, 1% hits; AID 1461, 2008; note: nearly all actives have a fitted effect of over 50% in size
ALOX12 inhib – qHTS Assay for Inhibitors of 12-hLO (12-human lipoxygenase) | Potency, µM (highest dose often 57.1 µM), actives largely listed as inhibitors | purified 12-hLO, xylenol orange hydroperoxide absorbance | AID 1452, 2008 | Polyunsaturated fatty acid lipoxygenase ALOX12 (Homo sapiens), P18054 | 150,000 compounds, 0.12% hits; note: nearly all actives have a fitted effect of over 55% in size
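150 nM 12hLO, 25 mM Hepes pH 7.0 + 0.01% Triton X-100; cpd preinc 15 min RT; 40 uM arachidonic acid, 30 min RT; Fe-XO 30 min; A573/A405 ratio as read-out.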
HPGD inh – qHTS Assay for Inhibitors of HPGD (15-Hydroxyprostaglandin Dehydrogenase). 15-hydroxyprostaglandin dehydrogenase [NAD(+)] (Homo sapiens), P15428. purified HPGD, NADH fluorescence kinetic, PGE2 substrate. Potency, µM, usual class: inhibitors. 150,000 compounds, 4.3% hits; active = well fitted inhibition curve with a large enough effect, not every such curve was filed as active; inconclusive = small, poorly fitted or top-dose-only effect, or another doubt; inactive = no such curve, though single readings can be large or run the other way
Target sequence (P15428 whole entry, looked up): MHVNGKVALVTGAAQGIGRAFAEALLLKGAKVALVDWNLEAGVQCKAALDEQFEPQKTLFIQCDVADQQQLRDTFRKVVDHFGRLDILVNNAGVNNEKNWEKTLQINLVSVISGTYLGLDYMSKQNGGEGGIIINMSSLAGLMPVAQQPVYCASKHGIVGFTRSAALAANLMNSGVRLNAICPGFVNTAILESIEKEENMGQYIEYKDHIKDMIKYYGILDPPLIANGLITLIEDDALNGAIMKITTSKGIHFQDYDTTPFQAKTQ
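NADH formation kinetics: reaction with 30 uM PGE2 and 1 mM NAD+ (final), 20 nM enzyme, Tris-HCl pH 8 with Tween 20, after 15 min compound preincubation at room temperature. Fluorescence change, last versus first of five reads.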
IMPase inh – qHTS Assay for Identifying the Cell-Membrane Permeable IMPase Inhibitors. AID 901, 2007. inhibition (IP1 accumulation), % at 46.1 µM. 120,000 tested, under 10 active. Inositol monophosphatase 1 (Rattus norvegicus), P97697. CHO-M1 cells, IP1 accumulation, HTRF TR-FRET ratio; active = well fitted curve in the direction sought with a large enough effect in the signal ratio, not every such curve was filed as active; inconclusive = small, poorly fitted or top-dose-only effect, or a change in a side signal; inactive = no such curve, though single readings can be large or run the other way; the % refers to the signal ratio;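 note: cells stimulated with carbachol in lithium chloride buffer; higher means more IMPase inhibition seen as more IP1 and lower FRET ratio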
Target sequence (P97697 whole entry, looked up): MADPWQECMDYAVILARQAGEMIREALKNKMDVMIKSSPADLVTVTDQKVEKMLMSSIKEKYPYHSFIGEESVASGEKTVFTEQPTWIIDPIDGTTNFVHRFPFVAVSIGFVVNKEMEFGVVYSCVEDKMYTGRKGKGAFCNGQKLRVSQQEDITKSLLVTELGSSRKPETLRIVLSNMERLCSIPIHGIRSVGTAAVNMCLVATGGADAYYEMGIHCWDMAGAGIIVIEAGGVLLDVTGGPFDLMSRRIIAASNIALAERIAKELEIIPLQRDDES
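Cellular IMPase inhibition is scored as a rise in cytosolic IP1, detected by competitive TR-FRET between d2-labelled IP1 and a europium anti-IP1 antibody. M1-expressing CHO cells were stimulated with carbachol for 30 min at 37C, with lithium (50 mM LiCl) present in the buffer.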
ALDH1A1 block – qHTS Assay for Inhibitors of Aldehyde Dehydrogenase 1 (ALDH1A1); Aldehyde dehydrogenase 1A1 (Homo sapiens), P00352; Purified ALDH1A1, NADH fluorescence, propionaldehyde substrate; Potency, µM (titrated, usually from 75.3 µM), usual class: inhibitors; 220,000 compounds, 7.3% hits; AID 1030, 2008; active = well fitted inhibition curve with a large enough effect, not every such curve was filed as active; inconclusive = small, poorly fitted or top-dose-only effect, or another doubt; inactive = no such curve, though single readings can be large or run the other way
IMPase Li inh – qHTS Assay for Identifying the Cell-Membrane Permeable IMPase Inhibitors: Potentiation with Lithium. CHO-M1 cells, IP1 TR-FRET (IP-One), carbachol + lithium. Potency, µM (doses to about 59.4 µM), actives largely listed as inhibitors. 210,000 compounds, 0.35% hits. AID 1457, 2008;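 note: IP1 builds up when IMPase is blocked and the TR-FRET signal falls; nearly all actives have a fitted effect of over 50% in size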
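Lithium-sensitised IP1 accumulation assay; M1-expressing CHO cells treated 30 min at 37C with compound. Competitive antibody detection by time-resolved FRET followed a 10 min room-temperature lysis step.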
Numbers stand for hits; - = inactive; ? = inconclusive; . = no result shown; [ ] = remark or other dose. Shown are actives, neighbours in structure and some others; about 8.9% of the full set was active somewhere. Unless noted, calls come from the whole dose curve; as a rule, active = well fitted curve in the direction sought with a large enough effect; inconclusive = small, poorly fitted or top-dose-only effect, or another doubt; inactive = no such curve, though single readings can be large; an effect the other way counts as inactive or inconclusive.

SMILES	NPSR antag	ALOX12 inhib	HPGD inh	IMPase inh	ALDH1A1 block	IMPase Li inh
Cc1cccc(-c2noc(CN(C(=O)c3c(-c4ccccc4Cl)noc3C)C(C)C)n2)c1	-	-	-	-	-	-
CCC(C(=O)OC)n1cnc2c(nnn2-c2ccc(OC)cc2)c1=O (centres undefined)	-	-	-	-	-	-
Cc1cc(OCC(=O)Nc2ccncc2)ccc1[N+](=O)[O-]	-	.	.	.	10µM	-
COC(=O)/C(C#N)=C/c1c(-c2ccccc2)nc2n1CCS2	-	.	.	.	1.41µM	.
COC(=O)c1ccc(OC(=O)c2cccnc2)cc1	-	-	-	.	-	-
COC(=O)c1cc(=O)n(-c2ccc(F)cc2)c(=Nc2ccc(F)cc2)s1	-	-	-	.	-	-
CCCCc1ccc(NC=C2C(=O)OC3(CCCCC3)OC2=O)cc1	?	-	-	-	?	-
CCCc1cc(=O)c2c(O)cccc2o1	-	.	.	.	-	.
N#C/C(=C\C1=C(N2CCOCC2)C(=C\c2ccc(Cl)cc2)/CC1)C(=O)Nc1ccccc1F	-	-	-	.	-	-
COc1ccc(N2CCC(CNC(=S)Nc3cc(C)cc(C)c3)C2)cc1 (centres undefined)	-	.	.	.	.	.
O=C(c1ccco1)c1cn(CCOc2ccc(Cl)cc2)c2ccccc12	.	.	.	-	.	.
O=C(NCN1C(=O)C2C3C=CC(C3)C2C1=O)Nc1ccccc1O (centres undefined)	-	.	.	.	-	-
Nn1c(-c2ccco2)n[nH]c1=S	-	-	-	-	-	-
O=c1[nH]c(-c2ccncc2)nc2ccccc12	-	-	7.1µM	-	7.9µM	-
CCC1Oc2ccc(C)cc2N(CC(=O)N(Cc2cccnc2)Cc2ccc(C)o2)C1=O (centres undefined)	?	-	28µM	-	3.2µM	-
COc1ccc(NC(=O)CSc2nnc(CNc3ccc(F)cc3)o2)c(OC)c1	-	-	-	-	-	-
CCn1c(CCCOc2ccc(Cl)cc2Cl)nnc1SCC(=O)Nc1cccc(F)c1	-	-	-	-	-	-
O=C(Nc1ccc(Cl)cc1)c1cccc(N2C(=O)C3C4CCC(C4)C3C2=O)c1 (centres undefined)	-	-	32µM	.	-	-
COc1cc(Cl)c(C)cc1NC(=O)c1cccc(OC)c1OC	?	.	.	.	?	-
C/C=C(\C)C(=O)NCCN1C2=NC[C@H](C)N2C[C@@H]1Cc1ccc(OC)cc1	-	.	.	.	-	-
Cc1cc(=O)oc2cc(NC(=O)c3cc4ccccc4o3)ccc12	?	-	?	-	?	2µM
Cc1ccc(C(=O)N/N=C\c2ccc(Br)o2)o1	-	-	-	-	-	-
COc1ccc(-c2cnc(SCC(=O)Nc3ccc4c(c3)OCO4)n2Cc2ccco2)cc1	?	-	-	-	11µM	-
CCOC(=O)Cc1csc(NC(=O)c2sc3nc4ccc(CC)cc4cc3c2N)n1	-	10µM	-	-	-	?
COc1ccc(NC(=O)C/C(C)=N/NC(=O)C(=O)Nc2cccc(Cl)c2C)c(OC)c1	-	.	.	.	1.3µM	-
SMILES	NPSR antag	ALOX12 inhib	HPGD inh	IMPase inh	ALDH1A1 block	IMPase Li inh
O=C(NCCN1C(=O)C2C3C=CC(C3)C2C1=O)Nc1ccccc1 (centres undefined)	-	-	-	-	13µM	-
COc1cc(CCC(=O)OCC(=O)NC2CCCC(C)C2C)cc(OC)c1OC (centres undefined)	-	.	.	.	?	-
O=C(O)CC(SCC(=O)Nc1ccccc1)C(=O)O (centres undefined)	-	.	.	.	?	-
COc1cc2c(cc1NC(=O)c1cccc([N+](=O)[O-])c1)oc1ccccc12	10µM	-	-	-	-	-
O=C(O)C12CC3CC(C1)CC(n1ncc(N4CCN(c5ccccc5)CC4)c(Cl)c1=O)(C3)C2	-	-	-	.	7.1µM	-
Cc1ccccc1OCC(=O)NCCN(C)C	-	-	-	-	-	-
O=C(Nc1nnc(SCC(=O)N2CCOCC2)s1)c1ccccc1	-	-	32µM	.	-	-
CSc1ccc(S(=O)(=O)NCCOc2ccccc2C)cc1	-	-	-	-	12.6µM	-
CN1CCN(C(=O)c2cc3nc(-c4ccccc4)cc(C(F)(F)F)n3n2)CC1	-	-	10µM	-	-	-
C=Cc1ccc2c(c1)N(C)C(=C)S2	-	.	.	.	?	-
Cn1cccc1/C=N/n1c(-c2ccc(Cl)cc2)n[nH]c1=S	-	-	3.98µM	-	-	-
O=C(CN1C(=O)C2CC=CCC2C1=O)N1CCN(c2ccc([N+](=O)[O-])cc2)CC1 (centres undefined)	-	.	.	.	25µM	.
COC(=O)c1ccc(-n2c(C)cc(C(=O)CCl)c2C)cc1	-	.	.	.	0.45µM	-
COc1cc([N+](=O)[O-])ccc1NC(=O)Nc1nc2c(s1)CCCC2	-	-	-	-	-	-
CC(C)(C)OC(=O)NCCCC[C@H](NC(=O)c1nc[nH]c1C(=O)N[C@@H](CCCCNC(=O)OC(C)(C)C)C(=O)OC(C)(C)C)C(=O)OC(C)(C)C	-	.	.	.	.	.
O=C(Nc1ccc(F)c([N+](=O)[O-])c1)C(=O)c1c(O)[nH]c2ccccc12	-	.	.	.	13µM	-
CC(=O)Oc1cccc(N2C(=O)c3ccc(C(=O)Nc4cccnc4)cc3C2=O)c1	-	.	.	.	17.8µM	-
COc1ccccc1N1CCN(CC(O)c2ccc3cc[nH]c3c2)CC1 (centres undefined)	-	-	-	-	?	-
Cc1ccc(N2C(=O)CSCC2=O)cc1	-	-	-	-	-	-
CCS(=O)(=O)n1nc(-c2ccc(OC)cc2)nc1N	-	.	.	.	-	-
O=c1ccc2c(o1)/C(=C/C=C(Cl)Cl)CCC2	-	-	-	-	7.1µM	-
O=C(CSC1=NCCS1)N1CCCCCC1	-	-	28µM	-	-	-
COc1ccc(S(=O)(=O)Nc2cc(C(=O)NCCC(C)C)ccc2N2CCOCC2)cc1	-	-	-	-	14.1µM	-
NC(=O)CC[C@@H]1NC(=O)[C@H](CO)NC(=O)c2cc([N+](=O)[O-])cc(I)c2NCC[C@@H](C(N)=O)NC(=O)[C@H](Cc2ccc(O)cc2)NC1=O	-	-	-	.	3.5µM	-
CCn1c(=N)c(C(=O)NC2CCCCC2)cc2c(=O)n3cccc(C)c3nc21	.	.	.	-	.	.
Cc1cc(OCC(=O)N2CCCC2)cc(C)c1Cl	-	-	11.2µM	-	-	-

Screening data as filed in PubChem BioAssay.
